Data: ChEMBL document CHEMBL3988442, “University of Dundee, Small-Polar-MMV Screening Library” (2021)
Among all 48,000 compounds or so, about 13,000 (27%) showed an effect of 50% or more. This is one part of the list.

The compounds below were run on Wolbachia pipientis (assay: Anti-Wolbachia Cell-Based Screen). Conditions: 5 µM.
Assay type: functional
Design: scale not given: in the data most compounds retested in dose-response had high values
With CCOC(=O)CC1CCCCN1C(=O)c1cc(=O)[nH]c(=O)[nH]1 (stereo not given) the “Percent Effect” value was 3.722%. For CC(=O)c1ccccc1-c1cc(C(=O)O)cc(S(=O)(=O)NC(C)C)c1, the “Percent Effect” value was 0.5422%. For CNc1ncccc1CN1CCCCC1c1cc(C)n2ccnc2n1 (stereo not given), the “Percent Effect” value was 94%. For COC1CCCN(C(=O)NCCCF)C1 (stereo not given), the “Percent Effect” value was 5.737%. With OC(CNCCn1cccn1)COc1ccc(F)cc1 (stereo not given) the “Percent Effect” value was 3.915%. For Cc1ncsc1C(=O)N1CCCC(c2nccn2Cc2cscn2)C1 (stereo not given), the “Percent Effect” value was -18.71%. With O=C1COc2cc(S(=O)(=O)NCCC3=CCCCC3)c(Br)cc2N1 the “Percent Effect” value was 12.05%. CNC(=O)c1noc(Cn2ncc3ccccc3c2=O)n1 was tested, and the “Percent Effect” value was -3.773%. For Cc1ccc(C(=O)NS(=O)(=O)c2cc(Cl)ccc2Cl)c(=O)[nH]1, the “Percent Effect” value was 0.2464%. For CCN1CCCC1CNCc1cc2cc(OC)ccc2[nH]c1=O (stereo not given), the “Percent Effect” value was 59.94%. c1cncc(N2CCCn3nnc(CN4CCOCC4)c3C2)c1 was tested, and the “Percent Effect” value was 107.9%. With Cn1ccnc1COc1ccc(CN2CCN(CCO)CC2)cc1 the “Percent Effect” value was -5.223%. In the case of COc1cccc(OC)c1OCCN1C(=O)CCNC1=O, the “Percent Effect” value is reported as 70.56%. In the case of Cl.c1cc(CNCc2ccnc(N3CCCC3)c2)c2c(c1)OCCO2, the “Percent Effect” value is reported as 3.03%. With O=C(CCN1CCOCC1)NC(Cc1ccsc1)c1nccs1 (stereo not given) the “Percent Effect” value was 146.7%. With CCOc1c(Cl)cccc1NCc1cc(C)on1 the “Percent Effect” value was 3.225%. In the case of Cc1ccc(NC(=O)Cn2ccc3c(=O)n(C)ccc32)cc1F, the “Percent Effect” value is reported as 136.8%. COC(C)(C)CNC(=O)C1CCC(=O)N(C2CCCC2)C1 (stereo not given) was tested, and the “Percent Effect” value was -37.87%. In the case of CN1CCCN(C(=O)c2nc3c(s2)CCCN3CC2CC2)CC1, the “Percent Effect” value is reported as 15.57%. For CN(C)C(=O)c1ccc(OC2CCOCC2)cc1, the “Percent Effect” value was 14.67%. CN1CC(c2ccccc2)CC2(CCN(C(=O)c3cccnn3)CC2)C1 (stereo not given) was tested, and the “Percent Effect” value was 0.4144%. In the case of COc1ccc2c(c1)CCCC2CC(=O)NCC(=O)O (stereo not given), the “Percent Effect” value is reported as -14.49%. With O=C(NC1CC1)[C@H]1CC[C@@H]2[C@@H](CCN2Cc2ccsc2)O1 the “Percent Effect” value was -0.273%. In the case of CCn1c(C)nnc1CN(C)C1CCN(Cc2ccon2)C1 (stereo not given), the “Percent Effect” value is reported as 7.959%. In the case of Cc1ocnc1C(=O)N(Cc1cccnc1)C[C@@H]1CCC(=O)N1, the “Percent Effect” value is reported as -1.977%. In the case of Cc1c(C)n(CC(O)CN2CCN(CCO)CC2)c2c(Cl)cccc12.Cl (stereo not given), the “Percent Effect” value is reported as 3.197%. In the case of CN1CC(=O)N(c2ccccc2)CC12CCN(C(=O)c1cnccn1)C2.O=C(O)C(F)(F)F (stereo not given), the “Percent Effect” value is reported as 102.5%. With CCOCCNC(=O)c1cnc(Sc2nccn2C)c(Cl)c1 the “Percent Effect” value was 13.89%. For CCOc1ccc(Cl)c(C(=O)NCc2ccc(C(=O)NC)cc2)n1, the “Percent Effect” value was -13.09%. For CC(O)CN1CCC(CNCCOCC(F)(F)F)CC1 (stereo not given), the “Percent Effect” value was 8.822%. For C[C@@H](NC(=O)c1ccc(Cl)cc1)c1onc(-c2cccnc2)c1C(=O)O.Cl, the “Percent Effect” value was -10.74%. COCCCNC(=O)C1CN(C(=O)c2cnccn2)C1 was tested, and the “Percent Effect” value was 10.57%. With Cc1cnc(NCc2ccncc2)nc1-c1cnn(C)c1 the “Percent Effect” value was 107.1%. With CCC(=O)NC1CCCN(c2cncc(OCc3ccccc3)n2)C1 (stereo not given) the “Percent Effect” value was 109.7%. CN1CCN(c2ccc(NCc3ccc(OC(F)(F)F)cc3)cn2)CC1 was tested, and the “Percent Effect” value was -13.31%. O=C1COC2(CCN(C(=O)c3ccoc3)CC2)CN1Cc1cccnc1 was tested, and the “Percent Effect” value was 89.17%. For O=C(CN1CC(n2cccn2)C1)NCCCc1ccccc1, the “Percent Effect” value was -6.652%. For COc1ccccc1OCc1nc2cc3c(cc2c(=O)o1)OCCCO3, the “Percent Effect” value was -14.32%. For Cc1cnc2c(S(=O)(=O)NCC3CCS(=O)(=O)C3)cccc2c1 (stereo not given), the “Percent Effect” value was -2.686%. Cc1cc(N[C@@H](CO)c2ccccc2)n2nc(C)c(C)c2n1 was tested, and the “Percent Effect” value was -10.16%. OC1CCN(Cc2ccc(CNc3ccc(Cl)cn3)cc2)CC1 was tested, and the “Percent Effect” value was -3.648%. Cn1c(CO)cnc1SC1CCCN(c2ccccc2F)C1=O (stereo not given) was tested, and the “Percent Effect” value was -6.766%. In the case of CC(C)(CNc1ccccc1S(=O)(=O)C(F)F)N1CCOCC1, the “Percent Effect” value is reported as 14.98%. In the case of CCCNC(=O)C(C)Oc1ccc(F)cc1 (stereo not given), the “Percent Effect” value is reported as -16.03%. With Cc1noc(C)c1-c1cncc(CC2CCN(C(=O)c3cc[nH]n3)C2)n1 (stereo not given) the “Percent Effect” value was 110.9%. CC(=O)N(C)CC(=O)Nc1cnc(-n2ccnc2)nc1 was tested, and the “Percent Effect” value was 3.406%. With CS(=O)(=O)N1CCOCC2(CCN(Cc3ccc[nH]3)CC2)C1.O=C(O)C(F)(F)F the “Percent Effect” value was -6.777%. CCS(=O)(=O)Nc1cnn(Cc2cccc(F)c2)c1 was tested, and the “Percent Effect” value was 105.7%. CC(CC(=O)N1CCC(c2nnc3n2CCC3)CC1)n1cccc1 (stereo not given) was tested, and the “Percent Effect” value was -3.041%. CC(c1ccon1)N(C)C(=O)C1CCN(CC(N)=O)CC1 (stereo not given) was tested, and the “Percent Effect” value was -6.665%. For CC(=O)C(Cc1ccccc1)NC(=O)CSc1nccn1C1CC1 (stereo not given), the “Percent Effect” value was 4.235%. In the case of Cc1nnc(NC(=O)N2CCC(N3CCCCC3)CC2)s1, the “Percent Effect” value is reported as 6.357%. In the case of Cc1cc(C)n(-c2cncc(NCCNC(=O)C(C)C)n2)n1, the “Percent Effect” value is reported as 1.534%. For CCC(NS(C)(=O)=O)c1ccccc1OC (stereo not given), the “Percent Effect” value was -5.645%. CC(=O)N1CCC2(CC1)CN(C(=O)c1ccc3c(c1)OCO3)C2 was tested, and the “Percent Effect” value was -7.452%. CCN(CC1CCOC1)C(=O)c1ccc(N2CCOCC2)c(F)c1 (stereo not given) was tested, and the “Percent Effect” value was 110.6%. With Cc1ccc(CNC(C)c2nnc3n2CCCC3)o1 (stereo not given) the “Percent Effect” value was -12.78%. CCN(Cc1ccoc1)C(C(N)=O)c1cccc(Br)c1 (stereo not given) was tested, and the “Percent Effect” value was 12.55%. With O=C(c1ccccn1)N1CCc2c(nc(N3CCCC3)[nH]c2=O)C1 the “Percent Effect” value was -8.561%. Cc1cc(C(=O)NCCc2nc3c(s2)CCCC3)n(C)n1 was tested, and the “Percent Effect” value was 113.4%. In the case of N#CC1COCCN1S(=O)(=O)c1ccc2ccccc2c1 (stereo not given), the “Percent Effect” value is reported as -7.007%. CC(C)CC(=O)N1C[C@@H]2CCN(c3cnccn3)C[C@@H]2C1.O=C(O)C(F)(F)F was tested, and the “Percent Effect” value was 83.3%. For Cc1nc(C)n(CC2CCCN(Cc3cc(C#N)ccc3F)C2)n1 (stereo not given), the “Percent Effect” value was 126.4%. O=c1[nH]c2nc(NCC3CCCO3)ncc2c(=O)n1-c1cccc(F)c1 (stereo not given) was tested, and the “Percent Effect” value was -6.626%. Cc1ccc(NCc2cncc3c2CCN(C(=O)C2CC=CC2)C3)nn1.Cl was tested, and the “Percent Effect” value was 36.84%.
